# Experimental data as given in PMC4336329 (PLoS ONE, 2015).
# The campaign covered roughly 310,000 compounds. About 2,200 (0.71%) showed an effect of 50% or more. The effect is printed as a negative number. What follows is part of a selection rich in strong results, with near analogues and random picks from the rest.
# Target: human ether-à-go-go-related gene (hERG) potassium channel (human, UniProt Q12809)
# Test: primary screen, population patch clamp on CHO cells stably expressing hERG; higher = less effect of the substance
# Method: Briefly, Chinese hamster ovary (CHO) cells stably expressing the hERG channel were dislodged from tissue culture flasks and dispensed into PPC plates. […] During the recording, background leak currents were estimated by a 100 ms step to -80 mV from an initial holding potential of -70 mV and subtracted from the subsequent current measurement. The campaign was conducted in two phases using slight differences in recording protocol. In the first phase, the initial voltage pulse used a 100 ms step to -30 mV from a holding potential of -70 mV, a 2 s conditioning step to +25 mV, and a 2 s test step to -30 mV. During the second phase of the screen, the potential during the conditioning step was raised to +45 mV. In both phases of the campaign, a secondary voltage pulse was applied using the same parameters as the second phase initial pulse. The initial and secondary pulses were applied in the absence of compound, and upon application of 1 μM and 10 μM test concentrations. Small molecule effects on hERG current density were quantified by […].
# Chain of human ether-à-go-go-related gene (hERG) potassium channel (Q12809 whole entry, looked up): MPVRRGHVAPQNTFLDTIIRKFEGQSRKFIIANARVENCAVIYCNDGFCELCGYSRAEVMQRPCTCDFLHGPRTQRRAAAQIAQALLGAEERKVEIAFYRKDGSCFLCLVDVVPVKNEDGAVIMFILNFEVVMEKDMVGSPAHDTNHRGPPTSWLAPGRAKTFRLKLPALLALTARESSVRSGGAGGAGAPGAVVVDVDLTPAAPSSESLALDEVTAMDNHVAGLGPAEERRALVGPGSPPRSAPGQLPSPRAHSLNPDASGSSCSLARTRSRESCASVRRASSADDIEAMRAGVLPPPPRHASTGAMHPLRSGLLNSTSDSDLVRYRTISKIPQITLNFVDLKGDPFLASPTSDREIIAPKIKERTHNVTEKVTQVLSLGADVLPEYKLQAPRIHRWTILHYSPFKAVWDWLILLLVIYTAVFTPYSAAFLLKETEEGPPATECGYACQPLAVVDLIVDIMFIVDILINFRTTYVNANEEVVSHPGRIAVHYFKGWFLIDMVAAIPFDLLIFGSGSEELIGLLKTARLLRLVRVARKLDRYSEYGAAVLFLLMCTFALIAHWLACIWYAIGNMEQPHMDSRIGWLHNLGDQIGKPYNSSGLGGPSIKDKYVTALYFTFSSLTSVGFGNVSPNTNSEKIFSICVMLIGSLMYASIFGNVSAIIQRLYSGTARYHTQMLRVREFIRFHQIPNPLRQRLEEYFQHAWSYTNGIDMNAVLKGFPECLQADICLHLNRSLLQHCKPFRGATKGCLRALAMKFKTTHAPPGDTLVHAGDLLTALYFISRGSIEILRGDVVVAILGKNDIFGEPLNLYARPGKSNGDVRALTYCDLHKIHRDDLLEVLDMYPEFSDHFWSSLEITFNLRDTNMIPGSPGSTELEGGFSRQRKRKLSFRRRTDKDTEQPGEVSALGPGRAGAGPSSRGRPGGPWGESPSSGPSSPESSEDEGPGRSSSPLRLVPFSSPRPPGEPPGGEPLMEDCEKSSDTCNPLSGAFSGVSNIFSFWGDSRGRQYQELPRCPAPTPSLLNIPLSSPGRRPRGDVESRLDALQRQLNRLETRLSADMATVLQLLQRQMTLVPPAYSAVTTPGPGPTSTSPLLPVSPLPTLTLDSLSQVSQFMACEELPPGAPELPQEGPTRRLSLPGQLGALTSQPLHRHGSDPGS
row,SMILES,"hERG current change (%, negative = inhibition) at 1uM"
1,CC(=O)c1ccc(NC(=S)N2CCN(c3cccc(Cl)c3)CC2)cc1,12.6%
2,CCc1c(C)c2c(C)[nH]nc2oc1=O,10.5%
3,CCN(CCNC(=O)CCCn1nc(C)n2c(cc3sccc32)c1=O)c1ccccc1,-1.14%
4,CCOc1ccc(N(C(=O)c2cnccn2)C(C(=O)NC2CCCCC2)c2ccc(O)cc2)cc1 (stereo not drawn),12.4%
5,COC(=O)CSC(C(=O)Nc1ccc(C)c(C)c1)c1ccccc1 (stereo not drawn),-4.33%
6,COc1cc2c(cc1OC)C(c1ccc([N+](=O)[O-])cc1)N(C(C)=O)CC2 (stereo not drawn),5.11%
7,O=C(O)c1ccccc1-c1ccccc1C(=O)NCc1ccco1,13%
8,CCCCN(C)CCCNC(=O)c1cn(C)c2ccc(S(=O)(=O)N(C)C3CCCCC3)cc2c1=O,-45.6%
9,COc1ccc(NC(=O)N2CCC(Cc3ccccc3)CC2)cc1,6.74%
10,O=C(Cn1cnc2c(oc3ccccc32)c1=O)NCC1CCCO1 (stereo not drawn),9.36%
11,Cc1cccn2c(=O)c3cc(C#N)c(=NC(=O)c4cccs4)n(CC(C)C)c3nc12,7.98%
12,CN(CC(=O)Nc1ccc(Cl)c(Cl)c1)C(=O)C1CCCC1,5.9%
13,CCOc1ccc(CN2CCN(Cc3cccc4nonc34)CC2CCO)cc1 (stereo not drawn),-84.6%
14,O=[N+]([O-])c1ccc(N2CCN(c3cccc(Cl)c3)CC2)cn1,-59.8%
15,Cl.OC(COCc1ccc2c(c1)OCO2)CN1CCC(Cc2ccccc2)CC1 (stereo not drawn),-79.4%
16,O=C(c1ccc([N+](=O)[O-])cc1)N1CCN(Cc2ccccc2)CC1,-28.7%
17,O=C(NCCCN1CCCC1=O)c1cccc(NS(=O)(=O)c2ccccc2)c1,13.4%
18,COC(=O)c1cc(S(=O)(=O)N2CCCCCC2)c[nH]1,12.4%
19,Cc1cc(N2CCN(C(=O)c3ccco3)CC2)c2ccccc2n1,-68.6%
20,O=[N+]([O-])c1cc([N+](=O)[O-])c2nonc2c1Nc1ccc(O)cc1,2.03%
21,O=C1c2ccccc2C(=O)N1/N=C/c1ccc(O)c(O)c1,13.9%
22,COCCNC(=O)c1cccc(OC2CCN(Cc3ccc(C(C)C)cc3)CC2)c1,-11.3%
23,CC(C1CC1)N(C(=O)NC1CCS(=O)(=O)C1)c1ccccc1 (stereo not drawn),6.55%
24,CC(C)CC(=O)N1CCN(S(=O)(=O)c2ccccc2)CC1,8.07%
25,Cl.OCCN1CCN(c2nc(NCc3ccco3)c3ccccc3n2)CC1,-39.4%
26,COc1ccc(NS(=O)(=O)c2cccc(C(=O)N3CCCC(C)C3)c2)cc1 (stereo not drawn),3.3%
27,CCOC(=O)N1CCC(NC(=O)C2CCCN(Cc3nc(-c4cccc(Cl)c4)oc3C)C2)CC1 (stereo not drawn),-50.4%
